The panel holds about 79,000 compounds, 15% with a hit somewhere; the sample as a whole holds those more often. Values without a mark were called inactive. Activity calls are given as the source filed them. Rule as the data show it: active = growth inhibition above about 70%; inactive = the rest.
Assay: NCI Yeast Anticancer Drug Screen. Data for the mec2-1 strain (AID 157)
Conditions: S. cerevisiae mec2-1 strain, hits give high values
Procedure: Growth inhibition of yeast strains with defined genetic alterations is measured as a screen for potential anti-cancer activity. Selected strains with alterations in DNA damage repair or cell cycle control were exposed to compounds and growth inhibition was measured relative to vehicle treated controls. The strain used in this assay is mec2-1

[1] = at 5.0 µM (retest, dose inferred, filed as 0.5)
[2] = at 50.0 µM (retest, dose inferred, filed as 5.0)

SMILES | growth inhibition (at 1.2 µM) | growth inhibition (at 3.7 µM) | growth inhibition [1] | growth inhibition (at 11.0 µM) | growth inhibition (at 33.0 µM) | growth inhibition [2] | growth inhibition (at 50.0 µM) | growth inhibition (at 100.0 µM)
CC(C)(Br)C(=O)/C=C/c1ccc(Cl)c(Cl)c1 | -1% | 1% | 16% | -1% | 1% | 49% | 48.2% | -1%
CCCCCCCCCCCCCCC(C(=O)[O-])[n+]1ccccc1 (stereo not given) | 3% | 1% | -2% | -7% | -2% | 97% (active) | 99% (active) | 95% (active)
c1ccc2c(c1)sc1nc3ccncc3nc12 | 5% | 1% | -38% | 0% | 3% | -8% | 28.1% | 9%
BrCc1cccc2ccc3cccc(CBr)c3c12 | -2% | -1% | -5% | -2% | -3% | 97% (active) | 21.8% | -2%
c1ccc2c(c1)Oc1cccc3cccc-2c13 | -6% | 4% | 99% (active) | -3% | 2% | 99% (active) | 17.6% | 20%
